Entries with a potency or affinity are not part of this list. Calls of active or inactive are those of the source. No rule for the calls is given here.
Assay: cytotoxicity control, cell-based, set 2 (AID 504683)
Conditions: THP-1 human monocytes; series mostly up to 100 µM; viability: at the top concentration

Structure (SMILES) | viability
Cc1nc(SCc2ccccc2Cl)[nH]c(=O)c1C | 97.9% (inactive)
O=C(CSc1nc(O)cc(=O)[nH]1)Nc1ccccc1 | 103% (inactive)
O=C(CSc1nc2ccccc2c(=O)[nH]1)NCc1ccc(Cl)cc1 | 89.6% (inactive)
CCSc1nc2ccccc2c(=O)[nH]1 | 90.2% (inactive)
Cc1ccc(NC(=O)COC(=O)CCc2c[nH]c3ccccc23)cc1[N+](=O)[O-] | 104% (inactive)
Cc1[nH]c(=S)[nH]c(=O)c1C | 101% (inactive)
Cc1nc(SCC(N)=O)[nH]c(=O)c1C | 102% (inactive)
Cc1cc(=O)[nH]c(SCC(=O)Nc2ccccc2)n1 | 90.5% (inactive)
O=c1[nH]c(=S)[nH]c2ccccc12 | 105% (inactive)
O=C(CSc1nccc(=O)[nH]1)Nc1ccc(N2CCOCC2)cc1 | 103% (inactive)
CCc1ccc(/C=C2/C(=O)N(C)C(=S)N2CC(=O)OC)s1 | 82.8% (inactive)
O=C(CSc1ccccn1)NC1CCCCC1 | 106% (inactive)
COC(=O)C(C)Oc1ccc(Cc2ncc(C(F)(F)F)cc2Cl)cc1 (stereo not drawn) | 102% (inactive)
Cc1c[nH]c(=S)[nH]c1=O | 113% (inactive)
O=C(CSc1nccc(=O)[nH]1)Nc1ccc(Oc2ccccc2)cc1 | 94.9% (inactive)
CC(=NCc1ccc2c(c1)OCO2)C1=C(O)c2ccccc2C1=O | 96.5% (inactive)
Cc1cc(=O)[nH]c(=S)[nH]1 | 114% (inactive)

Structure (SMILES) | viability
O=C(/C=C\c1cccs1)N1CCN(Cc2ccc3c(c2)OCO3)CC1 | 87.9% (inactive)
CCSc1nc(C)c(C)c(=O)[nH]1 | 100% (inactive)
CCOC(=O)COc1ccc(/C=C2\NC(=S)N(CC)C2=O)cc1 | 83.1% (inactive)
COC(=O)C(C)Oc1ccc(-c2nccc(-c3ccccn3)n2)cc1 (stereo not drawn) | 83.3% (inactive)
COC(=O)c1ccc(CNc2c(N3CCCC3)c(=O)c2=O)cc1 | 100% (inactive)
COC(=O)C1CC(=O)N(c2ccc(OCc3ccccc3Cl)cc2)C1 (stereo not drawn) | 95.3% (inactive)
CCOC1OC(=O)C(Cl)=C1Nc1ccccc1C (stereo not drawn) | 91.5% (inactive)
CC1CCN(C(=O)C2CCN(c3nnc(-n4cccc4)s3)CC2)CC1 | 90.2% (inactive)
CCOC(=O)CSc1nc(C)c(C)c(=O)[nH]1 | 101% (inactive)
O=C(CSc1nc2ccccc2c(=O)[nH]1)NC1CCCCC1 | 106% (inactive)
COC(=O)CCc1nc2c(C#N)c(-c3ccc(Cl)cc3)ccn2n1 | 97.2% (inactive)
COc1cc(NC(=O)C/C(C)=N/NC(=O)c2ccccn2)c(OC)cc1Cl | 99.3% (inactive)
O=C(CSc1ncccn1)NC1CCCCC1 | 110% (inactive)
Cc1nc(SCC(=O)NC2CCCCC2)[nH]c(=O)c1C | 113% (inactive)
Cc1nc(SCC(=O)N(C)c2ccccc2)[nH]c(=O)c1C | 90% (inactive)
Cc1ccc(NC(=O)C2C3/C=C\CCCCC32)cc1C (stereo not drawn) | 93% (inactive)
